From PubChem BioAssay (EPA / NIEHS) come the findings set out here.

Each structure is given as a SMILES string. Records with an inconclusive call do not appear. Activity calls are given as the source filed them. The calls were made as follows, unless noted: active = hit-call score of the fitted dose curve at least 0.9, where 1 is the maximum; inactive = score below 0.9.

Experiment [1] in a line: CCTE_Simmons_MITO_inhib_resp_rate: CCTE's HepG2 Seahorse XF Respirometric Screening Assay at Inhibited Respiratory State [full ETC block], Simmons Lab (AID 2284006). As to conditions: actives raise or lower the signal. In outline:
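This endpoint is the respiration rate remaining after rotenone/antimycin A block, in HepG2 cells on a Seahorse XF96. Chemicals spanned 125 nM–100 uM final, in three biological replicates. OCR was read every 6 minutes for 72 minutes and compared with DMSO vehicle.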

Experiment [2] can be described thus: CCTE_Simmons_MITO_viability: CellTiter-Glo Viability Assessment for CCTE's HepG2 Seahorse XF Respirometric Screening Assay [post-hoc], Simmons Lab (AID 2284007; active = hit-call score of the fitted dose curve at least 0.9, where 1 is the maximum;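 as to AC50: cells exposed to chemical for 90 min before the ATP read; actives lower ATP signal relative to DMSO baseline meaning reduced viability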). The gist of the method: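 Luciferase-coupled ATP read-out after the Seahorse run: HepG2 cells treated 90 minutes with test chemical, 7-point series of 125 nM–100 uM final, in triplicate biological runs. Vehicle DMSO; dichlone as positive control over 8 concentrations.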

Experiment [3] in a line: CCTE_Shafer_MEA_acute_spike_number: CCTE's Neural Acute Assay for Total Number of Spikes, Shafer Lab (AID 2284008).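 As to AC50: curve fitted for decrease in spike count so AC50 reflects inhibitors.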 The gist of the method:
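Rat primary cortical neurons on 48-well MEA plates, DIV 13 or 15, at 37 C. 40 min baseline then 40 min with compound (0.03-40 uM); spikes detected at 8x rms noise, expressed as percent change from baseline.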

Experiment [4] in a line: CCTE_Shafer_MEA_acute_firing_rate_mean: CCTE's Neural Acute Assay for Mean Firing Rate, Shafer Lab (AID 2284009).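 Also: analyzed for loss of signal so actives lower firing rate relative to DMSO.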 In outline: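 Spontaneous spiking of primary rat cortical networks, DIV 13/15, 37 C. Compound 0.03-40 uM, n ≥3 wells; 40 min baseline vs 40 min treated. Endpoint fitted in loss-of-signal direction against DMSO.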
The nature of experiment [5]: CCTE_Harrill_HTTr_Viability_MCF7: CCTE's 6-hour Cell Viability Assessment for the High-Throughput Transcriptomics (HTTr) Platform, in MCF-7 cells cultured in DMEM + 10% fetal bovine serum, Harrill Lab (AID 2284010). The gist of the method:
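Propidium iodide exclusion, imaged by high-content analysis, gauged viability after a six-hour exposure across eight concentrations. Cells were MCF-7 grown in DMEM with 10% fetal bovine serum; fits run in both directions against DMSO.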

Experiment [6] is described as follows: CCTE_Harrill_HTTr_Apoptosis_MCF7: CCTE's 6-hour Apoptosis Assessment for the High-Throughput Transcriptomics (HTTr) Platform, in MCF-7 cells cultured in DMEM + 10% fetal bovine serum, Harrill Lab (AID 2284011). The gist of the method:
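MCF-7 cells in DMEM + 10% FBS exposed 6 h to chemicals over an eight-point dilution series. Caspase-3/7 activation imaged by high-content CellEvent Green staining; fitted bidirectionally versus DMSO.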

The nature of experiment [7]: CCTE_Harrill_HTTr_CellCount_MCF7: CCTE's Cell Proliferation Assessment for the High-Throughput Transcriptomics (HTTr) Platform, Harrill Lab (AID 2284012; active = hit-call score of the fitted dose curve at least 0.9, where 1 is the maximum;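 also: cells exposed to compound for six hours; intended direction is loss of nuclei count meaning fewer cells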). In outline: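 Cell count from high-content imaging of Hoechst-labeled nuclei serves as viability/growth readout. Chemicals were applied to MCF-7 cells in eight concentrations for six hours, with fitting in both directions relative to DMSO.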

Experiment [8] is described as follows: CCTE_Shafer_MEA_acute_burst_number: CCTE's Neural Acute Assay for Single-Electrode Bursts, Shafer Lab (AID 2284013). In outline:
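Burst totals were derived with adaptive spike detection (8x rms threshold) on filtered signals from rat cortical cultures; change relative to pre-treatment baseline after 40-min compound exposure (0.03-40 uM) was fitted in the negative direction against DMSO.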

Experiment [9] in a line: CCTE_Shafer_MEA_acute_burst_duration_mean: CCTE's Neural Acute Assay for Mean Burst Duration, Shafer Lab (AID 2284014).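 Also: hits are decreases in mean burst duration relative to DMSO controls.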 In outline: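 Acute exposure of mature rat cortical networks (DIV 13 or 15) grown on microelectrode arrays to 0.03-40 uM compound. Mean burst duration compared with the 40-min pre-dose baseline over a 40-min post-dose recording at 37 C.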
Experiment [10] is described as follows: CCTE_Shafer_MEA_acute_per_burst_spike_number_mean: CCTE's Neural Acute Assay for Average Number of Spikes Per Burst, Shafer Lab (AID 2284015).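 Also: hits are decreases in mean spikes per burst versus baseline.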 In outline:
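We recorded spontaneous network firing of rat cortical neurons for 40 min before and 40 min during exposure to compound at 0.03-40 uM, at 37 C. Spikes were detected adaptively at 8x rms noise, and the change in average spikes per burst was fitted against DMSO.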

A short description of experiment [11]: CCTE_Shafer_MEA_acute_interburst_interval_mean: CCTE's Neural Acute Assay for Mean Interburst Interval, Shafer Lab (AID 2284016).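 Also: percent change of mean interburst interval versus each well's own pre-dose baseline; curves fitted for decrease in interburst interval relative to DMSO.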 In outline: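 MEA recording of spontaneous network bursting in primary rat cortical cultures; mean interburst interval was compared before and after a 40-min compound exposure (0.03-40 uM) and expressed as percent change, relative to DMSO.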

Experiment [12] is described as follows: CCTE_Shafer_MEA_acute_burst_percentage_mean: CCTE's Neural Acute Assay for Percentage of Spikes in a Burst, Shafer Lab (AID 2284017).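 As to AC50: curve fitted for loss of signal so potency reflects decreased burst percentage.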 The gist of the method: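 Compounds were tested at 0.03-40 uM on primary rat cortical neuron networks grown over microelectrodes, with at least three wells per compound. Spontaneous firing was recorded for 40 min before and 40 min after dosing, and the change in burst percentage was computed per well.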

The nature of experiment [13]: CCTE_Shafer_MEA_acute_per_network_burst_spike_number_mean: CCTE's Neural Acute Assay for Average Number of Spikes in a Network Burst, Shafer Lab (AID 2284019).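 As to AC50: curve fitted for loss of signal so actives reduce spikes per network burst.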 The gist of the method:
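Acute exposure of rat primary cortical networks (DIV 13/15) on MEAs; adaptive spike detection at 8x rms noise, 37 C. Percent change in spikes per network burst after 40 min with compound (0.03-40 uM), negative direction vs DMSO.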

Experiment [14] can be described thus: CCTE_Shafer_MEA_acute_per_network_burst_electrodes_number_mean: CCTE's Neural Acute Assay for Mean Number of Electrodes in a Network Burst, Shafer Lab (AID 2284021).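 Also: curves fitted for decreases only so hits reduce electrodes per burst.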 The gist of the method: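 Rat primary cortical neurons on 48-well MEAs, DIV 13 or 15, were treated at 0.03-40 uM. Spikes were detected at 8x rms noise and recorded at 37 C. The mean electrodes per network burst in a 40 min exposure recording was expressed as percent change from a 40 min baseline.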

Experiment [15] can be described thus: CCTE_Shafer_MEA_acute_network_burst_percentage: CCTE's Neural Acute Assay for Percentage of Network Bursts, Shafer Lab (AID 2284022).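 Also: curves fitted for loss so actives lower network burst percentage.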 The gist of the method:
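Rat primary cortical neuron networks on 48-well MEA plates, DIV 13 or 15, treated acutely with compound (0.03-40 uM, at least three wells). Percent of spikes within network bursts compared between 40-min recordings before and during exposure at 37 C, expressed as percent change.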

Experiment [16] in a line: CCTE_Shafer_MEA_acute_cross_correlation_area: CCTE's Neural Acute Assay for Area of Cross Correlation, Shafer Lab (AID 2284024).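 Also: curves fitted for loss of cross-correlation area so actives lower synchrony.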 In outline:
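Rat primary cortical neurons on 48-well MEA, DIV 13 or 15; compounds 0.03-40 uM. Baseline and post-exposure 40 min recordings at 37 C; percent change in area under pooled inter-electrode cross-correlation near zero lag, relative to DMSO.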

Experiment [17] in a line: CCTE_Shafer_MEA_acute_cross_correlation_HWHM: CCTE's Neural Acute Assay for Cross Correlation at Half Width at Half Maximum, Shafer Lab (AID 2284026).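 Also: hits are a decrease in cross-correlogram half width relative to DMSO.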 The gist of the method: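 Rat primary cortical neurons on 48-well MEA plates; 40-min baseline and 40-min post-exposure recordings at 37 C on DIV 13 or 15, compounds 0.03-40 uM. Spikes detected at 8x rms noise; percent change in cross-correlogram HWHM per well vs baseline.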

Experiment [18] can be described thus: CCTE_Shafer_MEA_acute_synchrony_index: CCTE's Neural Acute Assay for Synchrony, Shafer Lab (AID 2284027).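 Also: network synchrony index of spontaneous spiking in primary rat cortical neurons on MEAs; fitted for loss of signal so actives lower synchrony relative to DMSO.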 In outline: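 The synchrony index is taken as percent change per well between a 40 min baseline and a 40 min recording with compound (0.03–40 uM), at 37C. Rat cortical cultures on multiwell MEAs at DIV 13 or 15, spike threshold 8× rms noise.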

As for `Cc1cc(CCN2CCN(c3nsc4ccccc34)CC2)cc2c1NC(=O)CC2(C)C`, the compound was classed as inactive in experiment [1], in experiment [8], in [13], in experiment [15] and in [16]. In addition, the AC50 (in general, the concentration at which the activity in the assay is half-maximal) in experiment [2] was 9.34 µM (active); in experiment [3], 8.94 µM (active); in experiment [4] it was 8.94 µM (active); in experiment [5], 77.3 µM (active); in experiment [6] it was 63.6 µM (active); in experiment [7], 92.2 µM (active). Besides, the AC50 in experiment [9] is 8.81 µM (active); in experiment [10], 20 µM (active); in [11], 5.98 µM (active); in experiment [12] it was 32.1 µM (active); in experiment [14], 32.4 µM (active); in experiment [17], 20 µM (active). Also, the AC50 in experiment [18] was 33.4 µM (active).
On to `CC[C@H](c1ccc(O)cc1)[C@@H](CC)c1ccc(O)cc1`, for which the AC50 in experiment [1] was 40.4 µM (active); in [2] it was 12.6 µM (active). The call in [3], in experiment [4], in experiment [5], in [6], in experiment [8] and in experiment [9] was inactive. The result in [10], in experiment [11], in experiment [12], in experiment [13], in experiment [14] and in [15] was inactive. The compound was classed as inactive in experiment [16], in experiment [17] and in experiment [18].
In the case of `CN1CCN(c2ccccc2/C=C2\SCCN(c3ccc(Cl)c(Cl)c3)C2=O)CC1`, the call in [1], in experiment [8], in experiment [10], in experiment [11], in [14] and in [15] was inactive. For the same compound, in experiment [16], the call was inactive. Further, the AC50 in experiment [3] was 10.3 µM (active); in experiment [4], 10.5 µM (active); in experiment [5], 73.7 µM (active); in experiment [7], 77.1 µM (active); in experiment [9] it was 32 µM (active); in experiment [12] it was 0.128 µM (active). The AC50 is 0.207 µM (active) in experiment [13], 3.97 µM (active) in experiment [17] and 34 µM (active) in experiment [18].
For `CC(O)C(=O)O` (configuration not stated), the result in [5] was inactive.
With `OCCC(F)(F)C(F)(F)C(F)(F)C(F)(F)C(F)(F)C(F)(F)C(F)(F)C(F)(F)F`, the compound was called inactive in experiment [3], in experiment [4], in [5], in [8], in [9] and in experiment [10]. For the same compound, the compound was classed as inactive in [11], in experiment [12], in experiment [13], in experiment [14], in experiment [15] and in [16]. In addition, the result in experiment [17] and in [18] was inactive.
For the compound `CN1CCC[C@H]1c1cccnc1`, the result in [3], in [4], in [9], in experiment [10], in [11] and in experiment [12] was inactive. Further, the compound was classed as inactive in [13], in [14], in experiment [15], in experiment [17] and in experiment [18]. In addition, the values for the AC50 in experiment [8] and in [16] were 0.0479 µM (active) and 0.7 µM (active), respectively.
Take `O=C(O)Cc1cc(I)c(Oc2cc(I)c(O)c(I)c2)c(I)c1`: the result in experiment [1], in experiment [2], in experiment [5] and in [7] was inactive.
For `CC(C)(C)c1cc(C(C)(C)C)c(O)c(C(C)(C)C)c1`, the compound was classed as inactive in [3], in experiment [4], in experiment [8], in experiment [9], in experiment [10] and in [11]. Besides, the result in experiment [12], in experiment [13], in experiment [14], in [15], in [16] and in [17] was inactive. The AC50 in experiment [18] was 0.167 µM (active).
For the compound `O=[N+]([O-])c1ccc(O)cc1`, the compound was classed as inactive in experiment [1], in experiment [2], in experiment [5], in [6] and in experiment [7].
Take `Oc1cccc(O)c1`: in experiment [5], the outcome was inactive.
As for `NC(=O)N1C(=O)C(C(=O)c2cc(Cl)cs2)c2cc(F)c(Cl)cc21` (configuration not stated), the compound was classed as inactive in experiment [1], in experiment [5], in experiment [6] and in [7]. The AC50 in [2] was 2.3 µM (active).
